# Experimental data from ChEMBL document CHEMBL2218924, “A broad activity screen in support of a chemogenomic map for kinase signalling research and drug discovery” (Biochem J, 2013).
# Target: T1, Cyclin-dependent kinase 2/cyclin A (Homo sapiens) (UniProt P24941+P20248+P78396)
# Conditions: at 1 µM
row,SMILES,residual activity
1,CNc1cc2c(Nc3cccc(Br)c3)ncnc2cn1,123%
2,N#CCCc1ccc2c(c1)-c1[nH]c3ccc([N+](=O)[O-])cc3c1CC(=O)N2,0%
3,N#Cc1cnc2cnc(NCc3cccnc3)cc2c1Nc1ccc(F)c(Cl)c1,91%
4,O=C(O)c1ccc2c3c1cccc3c(=O)n1c3ccccc3nc21,82%
5,CCN(CC)C(=O)c1ccc(Nc2nc(OCC3CCCCC3)c3nc[nH]c3n2)cc1,59%
6,CC(C)n1cnc2/c(=N/c3cccc(Cl)c3)nc(NCCO)[nH]c21,24%
7,CC(=O)O/N=C1\C(=C2\C(=O)Nc3cc(Br)ccc32)Nc2ccccc21,60%
8,CC(C)n1cnc2c(NCc3ccccc3)nc(NCCCO)nc21,58%
9,CC(=O)c1ccc(N2CCOCC2)cc1O,103%
10,N#CC(C#N)=C(N)/C(C#N)=C/c1ccc(O)cc1,124%
11,Cc1ccc(NC2=CC(=O)c3sc(C)nc3C2=O)cc1,91%
12,Cc1cccc(-c2[nH]c(C(C)(C)C)nc2-c2ccc3c(c2)OCO3)n1,133%

# Target: T1, Cyclin-dependent kinase 2/cyclin A (Homo sapiens)
# Conditions: at 10 µM
row,SMILES,residual activity
1,c1ccc(-c2n[nH]c3c2oc2ccccc23)cc1,64%
2,COc1cc2ncnc(Nc3ccc(NC(=O)c4ccccc4)cc3)c2cc1OC,93%
3,O=C1NC(=O)/C(=C\c2ccc3nccnc3c2)S1,47%
4,O=C(Nc1cccc(Nc2nccc(Nc3cccc(C(F)(F)F)c3)n2)c1)C1CC1,93%
5,CCN(CC)CCCCN1c2ccccc2Oc2ccc(Cl)cc21,102%
6,O=C1Nc2cc(Br)ccc2/C1=C1/Nc2ccccc2/C1=N\O,38%
7,CC#CC(=O)Nc1cc2c(Nc3ccc(F)c(Cl)c3)ncnc2cn1,85%
8,Nc1ccc2ncnc(NCCc3ccc(Oc4ccccc4)cc3)c2c1,80%
9,O=C(Nc1cccc(Nc2cc(Nc3cccc(C(F)(F)F)c3)ncn2)c1)C1CC1,71%
10,COc1ccc(OC)c2c(=S)c3ccccc3[nH]c12,80%
11,O=c1c2ccccc2[nH]c(=S)n1CCN1CCC(=C(c2ccc(F)cc2)c2ccc(F)cc2)CC1,80%
12,CN(C)CCCn1cc(C2=C(c3c[nH]c4ccccc34)C(=O)NC2=O)c2ccccc21,38%
13,COc1cc2ncnc(Nc3ccc(O)c(Br)c3)c2cc1OC,42%
14,Cc1cc2ncc(-c3ccccc3)nc2cc1C,82%
15,COc1ccc(C(=O)Nc2sc3c(c2C(N)=O)CCCC3)cc1OC,91%
16,CO[C@H]1C[C@@H]2CC[C@@H](C)[C@@](O)(O2)C(=O)C(=O)N2CCCC[C@H]2C(=O)O[C@H]([C@H](C)C[C@@H]2CC[C@@H](O)[C@H](OC)C2)CC(=O)[C@H](C)/C=C(\C)[C@@H](O)[C@@H](OC)C(=O)[C@H](C)C[C@H](C)/C=C/C=C/C=C/1C,113%
17,c1ccc2c(-c3ccncc3)c[nH]c2c1,83%
18,CNc1cc2c(Nc3cccc(Br)c3)ncnc2cn1,94%
19,N#CCCc1ccc2c(c1)-c1[nH]c3ccc([N+](=O)[O-])cc3c1CC(=O)N2,1%
20,N#Cc1cnc2cnc(NCc3cccnc3)cc2c1Nc1ccc(F)c(Cl)c1,91%
21,O=C(O)c1ccc2c3c1cccc3c(=O)n1c3ccccc3nc21,41%
22,CCN(CC)C(=O)c1ccc(Nc2nc(OCC3CCCCC3)c3nc[nH]c3n2)cc1,9%
23,CC(C)n1cnc2/c(=N/c3cccc(Cl)c3)nc(NCCO)[nH]c21,5%
24,CC(=O)O/N=C1\C(=C2\C(=O)Nc3cc(Br)ccc32)Nc2ccccc21,24%
25,CC(C)n1cnc2c(NCc3ccccc3)nc(NCCCO)nc21,11%
26,CC(=O)c1ccc(N2CCOCC2)cc1O,88%
27,N#CC(C#N)=C(N)/C(C#N)=C/c1ccc(O)cc1,88%
28,Cc1ccc(NC2=CC(=O)c3sc(C)nc3C2=O)cc1,91%
29,Cc1cccc(-c2[nH]c(C(C)(C)C)nc2-c2ccc3c(c2)OCO3)n1,103%
